Assay results: PubChem BioAssay (NCATS)
Some of the results follow. A call without a number means that no potency is given here. Records with an inconclusive call do not appear. Active and inactive are the calls of the source. Calls come from the whole dose curve.

Target: Furin (Homo sapiens) (UniProt P09958)
Assay: Selectivity profile for inhibitors of NSP2Pro chikungunya virus (CHIKV): Human furin counterscreen (AID 1964102)
Conditions: Recombinant human furin enzymatic counterscreen, fluorogenic substrate; series mostly up to 50.6 µM
Excerpt: PI: Natalia J. Martinez Ph.D.
National Center for Advancing Translational Sciences (NCATS),
National Institute of Health (NIH), Rockville, Maryland
Chikungunya virus (CHIKV) is a mosquito-borne RNA virus that has emerged as one of the most important global arboviral threats in the last decade. Although the first CHIKV vaccine has recently been FDA approved for use in healthy adults at increased risk, to date, there are no available antiviral drugs for CHIKV infection. CHIKV nsP2 protease plays a crucial role in the processing of the viral polypeptide precursor to release enzymes required for viral replication, thus making it a promising drug target for antiviral discovery. Here, we established a high-throughput pipeline to identify small molecule inhibitors of nsP2 proteolytic activity. The pipeline is composed of a suite of 1,536-well in vitro assays to support quantitative high-throughput (qHTS) screening campaigns. Specifically, we developed a fluorescence resonance energy transfer (FRET)-based assay using a fluorogenic peptide substrate encompassing an endogenous cleavage site and purified recombinant protease domain (nsP2pro). Using this assay, we interrogated ~37,000 small molecules, including those in drug repurposing libraries as well as chemically diverse and medicinal chemistry-friendly compounds. Hits were selected for follow-up validation against full-length nsP2 and an additional peptide. FRET-based 1,536-well assays for papain, hepatitis C virus NS3-4A, and human furin proteases were implemented to characterize compound selectivity. […] Novel compounds were identified to be potential nsP2 inhibitors and molecular docking analyses were performed to explain the binding mode of selected hits. In vitro antiviral activity was evaluated for a subset of compounds using a high-throughput CHIKV infection assay. To our knowledge, the pipeline presented here is unprecedented for CHIKV antiviral discovery research.
PROTOCOL TABLE (as described by Inglese J, Shamu CE and Guy RK. 2007)
SEQUENCE No. (e.g., 1, 2, 3, etc.); […] (e.g., Cells, Incubation, Reagent, etc.); VALUE; DESCRIPTION.
1; Enzyme; 2 uL; 1,536-well solid-bottom, black plate (Greiner Bio One).
2; Compounds; 20 nL; Echo 655 acoustic dispenser (Beckman Coulter).
3; Incubation; 15 min; room temperature in the dark.
4: Reagent; 2 uL; pERTKR-AMC.
5; Detection; Fluorescence; time 0, Viewlux microplate reader (PerkinElmer) 355 nm excitation, 460 nm emission
6; Incubation; 15 min; room temperature
7; Detection; Fluorescence; time 15; ViewLux microplate reader (PerkinElmer), 355 nm excitation, 460 nm emission.
NOTES (numbers refer to sequence numbers above).
1. Two micro-liter of furin enzyme solution (40 nM final concentration) in assay buffer (20 mM Tris-HCl pH 8.0, 150 mM NaCl, with 0.01% Tween 20) were dispensed into a 1,536-well solid-bottom black plate (Greiner Bio One) using the Kalypsys Pintool Station.
2. Twenty nano-liter of compounds, positive control Aprotinin (50 uM final concentration), or neutral control DMSO were transferred to the assay plates. Compounds in counterscreen assays were tested at 11 concentrations, 1:3 dilution points from 25 uM to 0.42 nM.
3. The assay plates were incubated in the dark for 15 min.
4. After incubation, 2 uL of 0.625 uM pERTKR-AMC substrate in assay buffer for the Furin assay was added using the Kalypsys Pintool Station.
5-7. Plates were immediately read at time 0 then covered with stainless steel gasket lids and incubated for 15 min at room temperature in the dark. Fluorescence intensity in the assay plates were again read after incubation using the ViewLux imager equipped with AMC fluorescence optics. The change in fluorescence intensity over the 15-min reaction period was normalized against DMSO and inhibitor controls as described below.
Inglese J, Shamu CE and Guy RK, Reporting data from high throughput screening of small molecule libraries, Nature Chemical Biology, 2007, 3(8): 438-441. doi.org/10.1038/nchembio0807-438.
Potency is the fitted concentration of half-maximal effect.

Sequence of Furin (Homo sapiens) (P09958 whole entry, looked up): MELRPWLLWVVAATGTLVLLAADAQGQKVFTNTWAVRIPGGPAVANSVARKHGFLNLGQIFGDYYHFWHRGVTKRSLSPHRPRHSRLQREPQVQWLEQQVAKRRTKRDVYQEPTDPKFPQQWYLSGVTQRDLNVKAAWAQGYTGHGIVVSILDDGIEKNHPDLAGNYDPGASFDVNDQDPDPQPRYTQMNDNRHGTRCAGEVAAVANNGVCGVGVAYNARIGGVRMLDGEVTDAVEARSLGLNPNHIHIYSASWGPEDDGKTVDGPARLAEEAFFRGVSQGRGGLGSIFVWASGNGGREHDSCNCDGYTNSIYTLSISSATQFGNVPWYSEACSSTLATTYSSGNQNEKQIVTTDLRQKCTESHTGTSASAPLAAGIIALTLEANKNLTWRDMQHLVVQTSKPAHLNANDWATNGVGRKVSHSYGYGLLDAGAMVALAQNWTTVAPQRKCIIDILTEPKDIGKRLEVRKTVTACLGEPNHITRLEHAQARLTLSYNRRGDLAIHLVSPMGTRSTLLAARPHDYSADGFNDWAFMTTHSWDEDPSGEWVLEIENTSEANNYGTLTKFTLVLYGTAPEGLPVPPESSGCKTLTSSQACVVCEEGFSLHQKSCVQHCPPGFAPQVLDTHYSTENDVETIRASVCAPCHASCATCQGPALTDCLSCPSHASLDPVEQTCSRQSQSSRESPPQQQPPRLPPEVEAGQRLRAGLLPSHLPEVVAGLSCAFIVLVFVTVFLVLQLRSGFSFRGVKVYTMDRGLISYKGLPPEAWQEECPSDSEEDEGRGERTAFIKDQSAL

| SMILES | Potency |
| --- | --- |
| CC(=O)N[C@@H](C(=O)O[C@H]1CCC(C)(C)[C@@H]2CCC3=C(COC3=O)[C@@]12C)C(C)C | inactive |
| Oc1ccc(OC2CCCCO2)cc1 (stereo not drawn) | inactive |
| C=Cc1c(C)c2cc3nc(cc4[nH]c(cc5nc(cc1[nH]2)C(C)=C5CCC(=O)O)c(CCC(=O)OC)c4C)[C@@]1(C)C3=CC=C(C(=O)OC)[C@H]1C(=O)OC | inactive |
| O=C(O)c1cccc(-n2[nH]c(-c3ccccc3)cc2=O)c1 | inactive |
| CCOc1ccc(NC(=O)c2c(NC(=O)Cc3ccccc3)sc3c2CCCCC3)cc1 | inactive |
| CCOc1ccc(N(Cc2ccccc2)C(=O)c2nc(S(C)(=O)=O)ncc2Cl)cc1 | inactive |
| C[C@@H]1[C@H](O)[C@@H]2OC(=O)C3=C2[C@H](CCC3)[C@@]12C[C@@H](c1ccoc1)OC2=O | inactive |
| C[C@@H]1C[C@@H](O)[C@@]23CO[C@]2(CO)C[C@@H](O)CC3[C@@]12CC(c1ccoc1)OC2=O (stereo partly drawn) | inactive |
| CCC(C)C(=O)OC1C(C)C2(O)C(C=C(CO)CC3(O)C(=O)C(C)=CC32)C2C(C)(C)C12OC(=O)C(C)C (stereo not drawn) | inactive |
| CCc1ccccc1NC(=O)c1cnn(-c2ccc(F)cc2)c1C1CCNCC1 | inactive |
| N#CSc1cc(SC#N)c(N)nc1N | inactive |
| COC([CH2][Hg])CNC(=O)c1ccccc1OCC(=O)O (stereo not drawn) | 2060 nM (active) |
| Cc1c(S(=O)(=O)O)oc2c1C(=O)C(=O)c1c-2ccc2c1CCCC2(C)C | inactive |
| CC1=C(/C=C/C(C)=C/C=C/C(C)=C/C=C/C=C(C)/C=C/C=C(C)/C=C/C2=C(C)CCCC2(C)C)C(C)(C)CCC1 | inactive |
| C=CC(=O)c1ccc2ccccc2c1 | inactive |
| C[C@@H]1O[C@@H](O[C@@H]2[C@@H](O)[C@H](OCCc3ccc(O)c(O)c3)O[C@H](CO[C@@H]3O[C@H](CO)[C@@H](O)[C@H](O)[C@H]3O)[C@H]2OC(=O)/C=C/c2ccc(O)c(O)c2)[C@H](O)[C@H](O)[C@H]1O | inactive |
| CCOc1ccc(NC(=O)c2c(NC(=O)Cc3ccccc3)sc3c2CCC(C)C3)cc1 (stereo not drawn) | inactive |
| CO[C@]1(NC(=O)CSC(F)F)C(=O)N2C(C(=O)O)=C(CSc3nnnn3CCO)CO[C@H]21 | inactive |
